The results in this text go back to PubChem BioAssay AID1347076 (National Center for Advancing Translational Sciences (NCATS), 2019).

The campaign covered roughly 400,000 compounds. About 13,000 (3.2%) were called active. About 18% were inconclusive and are not listed. The call rests on the fitted dose curve; in most records, active means well fitted cell-killing curve with a large enough effect; inconclusive means small, poorly fitted or top-dose-only effect, or effect the other way; inactive means flat fitted curve, though single readings scatter. The list comes from a sample in which actives are over-represented; it also holds similar structures and randomly drawn compounds. Entries that show only a call come without a potency.
Potency means the concentration at half of the fitted maximal effect.

The test in a line: qHTS assay for MDR1-selective chemotherapeutics: Primary screen using the drug-selected MDR subline cells KB-V1. Further: nearly all actives have a fitted effect of over 60% in size. The following applies: KB-V1 MDR cells viability, CellTiter-Glo, 72 h; series mostly up to 46.1 µM. A digest of the protocol:
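Drug-selected KB-V1 cells, grown in DMEM lacking phenol red with 10% FBS, receive compound titrations; after three days at 37 degrees C, surviving cell ATP is quantified by CellTiter-Glo luminescence and responses normalized and curve-fitted.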
On to `Cc1[nH]n(-c2cccc(Cl)c2)c(=O)c1/C=N/n1c(C)nc2ccccc2c1=O`, for which the Potency is 7.31 µM (active).
`CNC[C@H]1OCc2cnnn2CCCC(=O)N([C@H](C)CO)C[C@@H]1C`: the Potency result is “inactive”.
Consider `COc1cc(C#Cc2ccc3cc(CCCO)oc(=O)c3c2)cc(OC)c1`, for which the Potency is 3.66 µM (active).
With `CCOc1cc(-c2nnc(SCC(=O)NC3CCCCC3)nc2-c2ccc(OC)c(OCC)c2)ccc1OC`, the Potency entry was “inactive”.
In the case of `Cc1nonc1NC(=O)c1oc2ccccc2c1C`, the Potency result was “inactive”.
In the case of `CN(C)c1cccc(NC(=O)c2ccc(-c3ccc(F)c(F)c3)c3ccoc23)c1`, the Potency entry is “inactive”.
`COc1cc(C(=O)N(Cc2ccc(N(C)C)cc2)C2CCS(=O)(=O)C2)cc(OC)c1OC` (stereo unspecified): the Potency result was “inactive”.
For `CC(=O)Nc1ccc(SC[C@H](Cc2ccccc2)N2CC[C@@H](C)CCC2=O)cc1`, the Potency entry is “inactive”.
In the case of `COc1cccc(NC(=O)CSc2cc(=O)n(C)c3ccc(Cl)cc23)c1`, the Potency result was “inactive”.
In the case of `O=C(CCl)NNc1nc(-c2ccccc2)c2cc(Cl)ccc2n1`, the Potency result is “inactive”.
In the case of `CC(=O)NC1=NN(C(C)=O)C(C)(c2ccc(Cl)s2)S1` (stereo unspecified), the Potency was 5.8 µM (active).
On to `O=C(Nc1cccc(-c2nc3ccccc3o2)c1)c1cccc(Br)c1`, for which the Potency result is “inactive”.
Next, `Cc1cccc(N(CC(O)CN(C)C)S(=O)(=O)c2ccccc2)c1` (stereo unspecified): “inactive”.
With `Cc1ccc(NS(=O)(=O)c2ccc(C(C)(C)C)cc2)cn1`, the Potency entry is “inactive”.
For the compound `COc1ccccc1N1CC(O)=C(c2nc3ccccc3s2)C1=N`, the Potency was 10.3 µM (active).
As to `Nc1ncnc2nnsc12`, the Potency result is “inactive”.
On to `Cc1ccc(Nc2c(-c3ccc(C)cc3)nc3cnccn23)cc1`, for which the Potency result is “inactive”.
In the case of `Cc1cccc(C(=O)Nc2ccc(-c3nc4ccccc4s3)c(C)c2)c1`, the Potency result is “inactive”.
Regarding `C[C@@H]1Cn2cnc(C(=O)Nc3ccc(CNC(=O)OC(C)(C)C)cc3)c2C(=O)N1`, the Potency result was “inactive”.
Turning to `O=C(COc1ccccc1F)Nc1nc(-c2ccccn2)cs1`, the Potency was 4.61 µM (active).
As to `O=C(Nc1ccc2c(c1)CCC2)c1cccc(S(=O)(=O)N2CCN(c3ccc(F)cc3)CC2)c1`, the Potency entry was “inactive”.
As to `Cc1ccc2c(CN3CCN(S(=O)(=O)c4ccccc4C(F)(F)F)CC3)cc(=O)oc2c1`, the Potency entry was “inactive”.
Under `COc1ccc(C(=O)NNC(=S)NC(=O)c2ccccc2[N+](=O)[O-])cc1` stands “inactive”; under `Nc1cccc(OCCCCCOc2cccc(N)c2)c1`, “inactive”; under `CC1(C(=O)Nc2cccc3c2CCCC3)CCN1C(=O)C1(c2ccccc2)CC1` (stereo unspecified), “inactive”.
Turning to `COc1cc(C(=O)N(Cc2ccc(C(C)C)cc2)C2CCS(=O)(=O)C2)cc(OC)c1OC` (stereo unspecified), the Potency entry is “inactive”.
For `CCOC(=O)C1(S(=O)(=O)c2ccccc2)CCN(Cc2ccccc2)CC1`, the Potency was 16.4 µM (active).
Take `COc1ccc(C(O)c2nc(-c3ccc(OC)nc3)cs2)cc1` (stereo unspecified): the Potency entry is “inactive”.
With `COc1cc(S(=O)(=O)N2CCN=C2c2ccccc2)ccc1Cl`, the Potency was 16.4 µM (active).
Under `COc1cccc(CNC(=O)CN2C(=O)CCc3cc(S(=O)(=O)N4CCOCC4)ccc32)c1` stands “inactive”.
Turning to `COc1cccc(NC(=O)Nc2ccc3c(c2)N(C)C(=O)c2ccccc2S3)c1`, the Potency result was “inactive”.
Take `O=C(NCc1ccccc1)C1CCCN(S(=O)(=O)c2cccs2)C1` (stereo unspecified): the Potency result was “inactive”.
For the compound `CCCCN(C(C)=O)c1ccc2c(c1)C1CC2CCN1Cc1ccccc1` (stereo unspecified), the Potency entry is “inactive”.
With `O=C1c2ccccc2C(=O)c2c1cccc2N1CCN(Cc2ccccc2)CC1`, the Potency was 18.4 µM (active).
For the compound `C=CCn1c(SCc2c(C)noc2C)nc2sc3c(c2c1=O)CCC(C)C3` (stereo unspecified), the Potency is 4.61 µM (active).
For the compound `O=C(Nc1ccc(F)cc1)Nc1nnc([C@H]2C[C@H](O)[C@@H](CO)O2)s1`, the Potency entry is “inactive”.
Under `COC(=O)c1cc2occc2n1Cc1nc(-c2ccc(C)cc2)oc1C` stands “inactive”; under `CN(NC(=O)c1ccccc1)c1nc2ccccc2nc1C(F)(F)F`, 4.61 µM (active); under `O=C(Cn1nnc(-c2ccccc2)n1)NC(=O)NC1CCCC1`, “inactive”.
Consider `COc1ccc(C2NC(=O)N(C)C3=C2C(=O)N(c2ccc(C(=O)O)cc2)C3)cc1` (stereo unspecified), for which the Potency entry is “inactive”.
On to `CSc1ncnc2c1ncn2CCCNCc1ccco1`, for which the Potency entry is “inactive”.
As for `Cc1sc(NC(=O)c2ccc3ncsc3c2)c(C(N)=O)c1C`, the Potency result is “inactive”.
On to `COc1ccc(-n2nnnc2SCC(=O)c2ccc(OC)c(OC)c2)cc1`, for which the Potency is 18.4 µM (active).
For the compound `FC(F)(F)Oc1ccccc1C(c1nnnn1C1CCCCC1)N1CCN(C/C=C/c2ccccc2)CC1` (stereo unspecified), the Potency entry was “inactive”.
Next, `CC1CCCN(CCOCCOc2ccccc2-c2ccccc2)C1` (stereo unspecified): 20.6 µM (active); `CCOc1ccc2[nH]c(=S)sc2c1`: “inactive”; `O=C(Nc1nc2ccccc2s1)c1ccc2c(c1)OCO2`: “inactive”.
Take `Cc1ccc(NC(=O)N2CCC(C(=O)NCc3ccc(F)cc3)CC2)cc1`: the Potency is 18.4 µM (active).
As for `CC(C)(C)C(=O)Nc1ccc(-c2cn3cccnc3n2)cc1`, the Potency entry is “inactive”.
Next, `CCc1nc2ccc(C(=O)N3CCN(S(=O)(=O)CC)CC3)cn2c1N(C=O)CCC(C)C`: “inactive”.
In the case of `COCCCn1c(=O)/c(=C/c2ccccc2OC(C)C)s/c1=C(\C#N)C(=O)Nc1ccc(C(=O)O)cc1`, the Potency result was “inactive”.
In the case of `CCN(CC)c1ccc(/C=C/c2c(C)cnc3ccc(C)cc23)cc1`, the Potency entry was “inactive”.
Consider `COc1ccc(C(=O)C(OP(=O)(OC)OC)c2ccccc2OC)cc1` (stereo unspecified), for which the Potency entry was “inactive”.
`Cc1cc(C)nc(NS(=O)(=O)c2ccc(NC(=O)c3cc(=O)c4ccc(C)c(C)c4o3)cc2)n1`: the Potency result was “inactive”.
On to `CN(C)C(=O)c1cccc(-c2cnc3sc(NCc4ccc5c(c4)OCO5)nn23)c1`, for which the Potency result is “inactive”.
Next, `CCOc1ccc(-c2n[nH]c(=S)n2/N=C/c2cc3c(cc2[N+](=O)[O-])OCO3)cc1`: “inactive”; `COc1ccc2cc(C(=O)NCC3CCCO3)[nH]c2c1` (stereo unspecified): “inactive”.
As to `CCCNC(=O)CSc1nc(Cc2ccccc2)nc2ccccc12`, the Potency result is “inactive”.
With `COc1ccc(C(=O)NCC2CCCO2)cc1S(=O)(=O)NCc1ccc(Cl)cc1` (stereo unspecified), the Potency entry is “inactive”.
For the compound `Cc1ccc(F)c(S(=O)(=O)NC(=O)C2(C)CCN2C(=O)CCc2cccs2)c1` (stereo unspecified), the Potency result is “inactive”.
In the case of `COc1ccc(S(=O)(=O)N2CCC(C(=O)NCCC(=O)Nc3ccccc3OC)CC2)cc1`, the Potency result was “inactive”.
